Source: PubChem (National Center for Advancing Translational Sciences (NCATS))
An excerpt weighted towards active compounds, which were near 2.3% of everything screened.
POLI inh = inhibitors of human DNA polymerase iota; 390,000 tested, 1% active; Potency, µM (highest dose often 115 µM), inactives show at the top dose activity, negative = inhibition, actives largely listed as inhibitors; Pol iota fluorescent replication assay, 10 min; AID 588590
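Fluorescent replication assay read twice, at 0 min and 10 min after adding 50 nM (final) substrate. Enzyme (10 nM) and compounds were first incubated 15 min at room temperature; enzyme-free buffer wells were negative controls.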
POLB inh = blocks human DNA polymerase beta activity; Pol beta primer extension/strand displacement, fluorescence kinetic; 340,000 tested, 1.3% active; P06746; AID 485314; Potency, µM (top dose mostly 114 µM), for inactives: at the highest dose activity change, negative = inhibition, usual class: inhibitors; note: % is set by controls: 0 for no effect and ±100 for the full control effect
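Preincubation: enzyme (10 nM) with compound, 15 min, RT. Reaction: substrate added to 50 nM final. Reads: 0 and 10 min. Analysis: normalized, Hill fit.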
POLH inh = DNA polymerase eta (human) inhibition; Q9Y253; 390,000 tested, 1.2% active; AID 588591; Potency, µM (series often up to 114 µM), for the others: at the highest dose activity change, negative = inhibition, most hits filed as inhibitors; recombinant Pol eta, fluorescent DNA replication assay; note: % is set by controls: 0 for no effect and ±100 for the full control effect
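Pol eta at 10 nM preincubated with compounds 15 min at room temperature; reaction started with fluorescent substrate (50 nM final) and read kinetically at 0 and 10 min.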
Pol kappa inh = blocks human DNA polymerase kappa activity | 400,000 tested, 0.53% active | purified Pol kappa, fluorescent DNA synthesis assay, 10 min | Potency, µM (titrated, usually from 107 µM), for inactives: top-dose activity, negative = inhibition, most hits filed as inhibitors; note: % is set by controls: 0 for no effect and ±100 for the full control effect
Target sequence (Q9UBT6 whole entry, looked up): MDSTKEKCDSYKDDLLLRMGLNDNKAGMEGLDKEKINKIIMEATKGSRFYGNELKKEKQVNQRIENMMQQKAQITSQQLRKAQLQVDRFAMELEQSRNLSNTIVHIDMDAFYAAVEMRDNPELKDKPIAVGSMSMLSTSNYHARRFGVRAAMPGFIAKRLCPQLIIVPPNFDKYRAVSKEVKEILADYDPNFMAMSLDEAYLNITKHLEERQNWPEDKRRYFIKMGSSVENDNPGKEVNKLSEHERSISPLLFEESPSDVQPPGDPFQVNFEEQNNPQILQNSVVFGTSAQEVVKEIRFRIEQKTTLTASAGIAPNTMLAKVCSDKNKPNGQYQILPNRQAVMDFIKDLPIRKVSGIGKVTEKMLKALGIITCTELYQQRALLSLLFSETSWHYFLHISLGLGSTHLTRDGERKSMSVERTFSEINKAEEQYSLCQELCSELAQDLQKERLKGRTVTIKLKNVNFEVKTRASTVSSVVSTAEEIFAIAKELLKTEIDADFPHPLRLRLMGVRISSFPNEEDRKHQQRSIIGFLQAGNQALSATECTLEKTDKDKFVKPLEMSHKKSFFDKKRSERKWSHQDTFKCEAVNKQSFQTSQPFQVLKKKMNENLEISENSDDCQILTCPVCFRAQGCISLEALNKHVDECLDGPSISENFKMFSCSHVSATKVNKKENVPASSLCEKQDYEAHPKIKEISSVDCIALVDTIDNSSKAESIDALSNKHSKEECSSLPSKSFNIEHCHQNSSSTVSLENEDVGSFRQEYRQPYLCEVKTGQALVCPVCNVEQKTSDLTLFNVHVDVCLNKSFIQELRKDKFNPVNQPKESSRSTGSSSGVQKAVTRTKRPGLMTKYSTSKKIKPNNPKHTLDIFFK
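Here, compound and 10 nM enzyme are combined for 15 min at room temperature; adding 50 nM substrate (final) starts DNA synthesis, tracked by fluorescence at 0 and 10 min against buffer-only wells.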
WRN inhibitor = inhibitors of human WRN helicase; Q14191; WRN helicase unwinding, fluorescent forked duplex, kinetic; Potency, µM (series often up to 114 µM), for inactives: at the highest dose activity change, negative = inhibition, most hits filed as inhibitors; 360,000 tested, 0.46% active; note: % is set by controls: 0 for no effect and ±100 for the full control effect; nearly all actives have a fitted effect of over 55% in size
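Kinetic red-fluorescence monitoring (525/598 nm) tracks WRN helicase activity after 100 nM fluorophore-quencher forked duplex and 2 mM ATP are added to 20 nM enzyme pretreated 15 min at room temperature with compound.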
Numbers without * were called inactive; ? = inconclusive; / = no result shown; [ ] = remark or other dose. Calls come from the whole dose curve; as a rule, active = well fitted curve in the direction sought with a large enough effect; inconclusive = small, poorly fitted or top-dose-only effect, or another doubt; inactive = no such curve, though single readings can be large; an effect the other way counts as inactive or inconclusive. Potency is the fitted concentration of half-maximal effect.

SMILES | POLI inh | POLB inh | POLH inh | Pol kappa inh | WRN inhibitor
CN(C)c1ccc(/C=C/c2ccnc3c(O)ccc(O)c23)cc1 | 5% | / | / | 10% | /
Cc1ccc(CC(=O)Nc2ncc([N+](=O)[O-])s2)cc1 | -9% | -17% | -1% | -3% | 2%
CCN(CC)c1nc(N)c2c(N)nc3c(c2c1C#N)CC(c1ccccc1)O3 (centres undefined) | ? | 9% | -13% | -4% | -12%
COc1ccc(CNC(=O)CCCn2c(=O)c3cccn3c3ccc(F)cc32)cc1OC | 20% | 1% | -7% | -1% | /
COc1ccc(/C=N/NC(=O)c2ccc(-c3ccccc3)cc2)cc1O | -7% | -14% | -2% | -9% | -28%
CCOc1cc(CNc2ccc(N(C)C)cc2)cc(Br)c1OCC(=O)NC(C)(C)C | 8.9µM* | -23% | -6% | -12% | -25%
O=C(NCc1ccccn1)C1(C(F)(F)F)C/C(=C\Cc2ccccc2)CCCO1 (centres undefined) | ? | / | / | -18% | /
N#Cc1ccc(CSc2nnc(NC(=O)C3CC(=O)N(c4ccc5c(c4)OCCO5)C3)s2)cc1 (centres undefined) | 31% | 8.9µM* | -13% | 1% | -9%
COc1cc(NC(=O)c2ccc([N+](=O)[O-])o2)ccc1NC(=O)c1ccco1 | -3% | 0.35µM* | 4% | 1% | 5%
O=c1cc(-c2c(O)c3ccccc3n(Cc3ccccc3)c2=O)[nH][nH]1 | ? | 8.9µM* | ? | 79µM* | ?
O=c1c2c(nc3c(-c4ccc(Cl)cc4)c[nH]n13)CCC2 | 20% | 89µM* | -17% | -9% | -7%[57.1 µM]
COc1ccc(C(=O)OCC(=O)Nc2sccc2C(N)=O)cc1OC | -9% | 20% | -15% | 4% | -8%
Cc1ccc2nc(SCC(=O)NCc3ccccc3Cl)nc(=O)n2c1 | 7% | / | -18% | -16% | 1%
O=C(Nc1ccccc1)c1nc[nH]c1C(=O)NCCN(CCNC(=O)c1[nH]cnc1C(=O)Nc1ccccc1)CCNC(=O)c1[nH]cnc1C(=O)Nc1ccccc1 | 79µM* | / | -9% | -32% | -11%
Cc1cc(C)c2c(NC(=O)c3ccccc3Cl)c(C(=O)NCc3ccc(Cl)cc3)sc2n1 | -20% | 22µM* | / | -16% | /
O=C(/C=C\c1ccco1)Oc1cccc2cccnc12 | 25µM* | 22µM* | -16% | ? | -16%
C=C(C)C(=O)Nc1cccc(C2=NOC3(C2)C[C@@H](C(N)=O)N(C(=O)c2ccc(OC)cc2)C3)c1 (some centres undefined) | 7.1µM* | 2.8µM* | 2.8µM* | 14µM* | ?
CC(=O)Nc1ccc(NC2=CC(=O)c3ccccc3C2=O)cc1 | 58% | -15% | ? | -10% | -10%
Nc1ccc2c(c1)C/C(=C/c1ccco1)C2=O | ? | 5.6µM* | ? | -20% | -34%
O=C(O)c1cc(N/N=C/c2ccc(N3CCOCC3)s2)ccc1Cl | 13µM* | 32µM* | 11µM* | 28µM* | ?
c1coc(CNc2nc[n+]3c4c2ncn4CC3)c1 | 2% | / | / | 7% | /
Cc1c2cc[n+](CCN3CCCCC3)cc2c(C)c2c1[nH]c1ccc(O)cc12 | 25µM* | / | 2.8µM* | 35µM* | 28µM*
Cc1ccc(OCCCC(=O)NCc2ccco2)c(C)c1 | / | -22% | / | / | /
CC[n+]1c(/C=C/C=C2/N(C)c3ccccc3C2(C)C)sc2ccccc21 | / | / | / | 27µM* | /
NCCCC[C@H](NC(=O)[C@H](Cc1c[nH]c2ccccc12)NC(=O)[C@H](CC(=O)O)NC(=O)[C@H](Cc1cnc[nH]1)NC(=O)[C@H](CO)NC(=O)[C@H](Cc1c[nH]c2ccccc12)NC(=O)[C@H](Cc1cnc[nH]1)NC(=O)[C@@H]1CCC(=O)N1)C(=O)N1CCC[C@H]1C(=O)NCC(N)=O | / | / | / | -10%[60.1 µM] | /
SMILES | POLI inh | POLB inh | POLH inh | Pol kappa inh | WRN inhibitor
C=C1[C@@H](O)[C@H](CC(C)C)N(Cc2ccccc2Br)S1(=O)=O | 2% | / | 50µM* | 6% | -2%
COc1ccc2c(c1OC)C(=O)OC2c1ccc(O)cc1 (centres undefined) | 1% | / | / | 10% | /
Cc1ccnc2c(Cl)c(Cl)ccc12 | 19% | / | / | -2% | /
Cc1ccc(/C=C2\SC(=S)N(/N=C/c3cc([N+](=O)[O-])ccc3O)C2=O)o1 | 4.5µM* | 8.9µM* | 10µM* | 20µM* | 35µM*
O=C1ON=C(c2ccccc2)/C1=C/c1ccco1 | 22µM* | 25µM* | ? | 28µM* | ?
O=c1c(=O)n(-c2ccc(F)c(F)c2)ccn1Cc1ccc(F)cc1Cl | 3% | -19% | 3% | 1% | /
CCOc1ccc(OCC)c(NC(=O)c2cc(-c3cccs3)nc3ccccc23)c1 | 89µM* | 2% | -17% | ? | /
O=C(CCCN1C(=O)/C(=C\c2ccccc2)SC1=S)Nc1ccc(C(=O)O)cc1 | ? | -15% | ? | -18% | -7%
CCc1nc2ccc(C(=O)O)cc2nc1CC | -3% | -24% | 14µM* | -2% | -7%[57.1 µM]
CC1(C)CC(=O)C(C(=O)/C=C/c2ccco2)C(=O)C1 | 10% | 11µM* | -8% | -5% | -1%
Cc1cc(NC(=O)c2cc(-c3ccco3)on2)n(-c2ccccc2)n1 | 89µM* | ? | -5% | -27% | -7%[11.6 µM]
COc1ccc(NC(=O)NNC(=O)COc2ccc3ccccc3c2)cc1OC | 2% | 2% | 5% | -13% | 7%
CC(=O)Nc1ccc(/C=C/C(=O)c2ccc3c(c2)OCCO3)cc1 | ? | 16% | -22% | -17% | -5%
Cc1ccc(N2CC3=C(C2=O)C(c2ccccc2)NC(=O)N3C)cc1 (centres undefined) | -12% | 37% | ? | -7% | -23%[57.1 µM]
Cc1cnc2c(C)cccc2c1C | -3% | / | / | 0% | /
Nc1ccc2nc3c(=O)n(CCc4ccccc4)c(=O)[nH]c3nc2c1 | 64% | ? | -7% | -26% | -20%
CC(=O)c1sc2nc(C)c3c(c2c1N)CCCC3 | 105% | -28% | -24% | -3% | -10%
Cc1csc(NC(=O)C2CC(=O)N(c3ccc4c(c3)OCCO4)C2)n1 (centres undefined) | 17% | / | 4% | -4% | 2%
O=C(O)/C(=C/c1ccc(Cl)c([N+](=O)[O-])c1)c1ccc(S(=O)(=O)N2CCCCC2)s1 | ? | / | 28µM* | 89µM* | -15%
COc1cc(/C=N/Nc2ccc(C(=O)O)cc2)cc(OC)c1OC | 51% | 14% | -6% | 8% | -5%
CC(C)CCNC(=O)COC(=O)/C=C/c1ccc2ccccc2n1 | 138% | 0% | 3% | -16% | -8%
CC(NS(=O)(=O)c1ccc(Cl)cc1)C(=O)NCc1ccco1 (centres undefined) | 71µM* | ? | -9% | -39% | -9%[57.1 µM]
CCCCCCC[n+]1ccc(/C=C/c2c(C)[nH]c3ccccc23)c2ccccc21 | 79µM* | / | / | ? | /
CCCNC(=O)c1nnsc1S(=O)(=O)c1ccc(Cl)cc1 | 33% | 20% | 8% | -14% | 28µM*
CS(=O)(=O)c1ccc2nc(NC(=O)Nc3cccc(Cl)c3)sc2c1 | ? | 50µM* | -9% | -4% | -25%
CCOC(=O)C1=C(Cc2ccc(OC)cc2)C(=O)c2ccccc2C1=O | ? | 0% | ? | -13% | 50µM*
O=C(O)C1Nc2c(Cl)cc(Cl)cc2C2C=CCC12 (centres undefined) | 4µM* | ? | 2.8µM* | 8.9µM* | 10µM*
Cc1nc(NCC(=O)c2c[nH]c3ccccc23)sc1C | 0% | / | / | -11% | /
